Beta cell apopt – inhibitors of cytokine-induced beta cell apoptosis, primary screen, luminescence; 0.8% of 300,000 active; protection from apoptosis, % (test concentration not listed); AID 435005, 2010; INS-1E cytokine-induced death, ATP luminescence, 48 h; percent of positive-control rescue, neutral wells zero;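 active = Every replicate reaches about 75%, or at least half do and their mean reaches it too, limit read from the data; inconclusive = At least half of replicates reach the limit but their mean does not; inactive = Under half of replicates reach the limit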;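 also: higher means more ATP so stronger rescue from cytokine killing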
697 NFkB inh – inhibitors of PMA/ionomycin-induced NF-kB reporter, 697 cells, primary screen, B-cell NF-kB inhibitor project, cell-based, luminescence, uHTS; inhibition, % at 4 µM; 697 B-cell NF-kB luciferase reporter, 16 h; AID 435022, 2010; 0.33% of 330,000 active; in the data active = inhibition above about 35%
Jurkat NFkB inh – inhibitors of induced NF-kB luciferase reporter, primary screen, TCR NF-kB activation inhibitor project, cell-based, luminescence, uHTS; Jurkat, PMA/ionomycin-induced NF-kB luciferase reporter; inhibition, % at 4 µM; 0.53% of 330,000 active; AID 435003, 2010; in the data active = inhibition above about 50%
Shn3 inh set2 – reduction of Shn3 3'UTR firefly luciferase signal, primary screen, Schnurri-3 inhibitor project, cell-based, Clone20 osteoblasts, set 2; Clone20 osteoblast Shn3 3'UTR firefly luciferase, 24 h; inhibition, % at 12.5 µM; 0.52% of 360,000 active;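 active = mean inhibition of at least 75% with every replicate also reaching 75%; inconclusive = mean inhibition at least 75% but some replicate below; inactive = mean inhibition below 75%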
Calb FLC – C. albicans growth inhibition with fluconazole, primary screen, CaCi-2 strain, Alamar Blue fluorescence; C. albicans CaCi-2 (fluconazole-resistant clinical isolate) + fluconazole, 48 h; growth inhibition, % (concentration not given with the values); 0.57% of 300,000 active;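 active = growth inhibition above about 58% in most replicates, limit read from the data, passing the limit was not always enough; inconclusive = exactly half the replicates above a set limit; inactive = most replicates below a set limit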;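 also: all wells also contain fluconazole at 8 µg/ml as a sub-toxic cotreatment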
697 NFkB conf – PMA/ionomycin-induced NF-kB reporter inhibitors, 697 retest, confirmation, B-cell NF-kB inhibitor project, cell-based, luminescence, single concentration. shares compounds with 697 NFkB inh. 697 B-cell NF-kB luciferase, 16 h. inhibition, % at 4 µM. 35% of 2,000 active; in the data active = inhibition mostly above about 28%, no sharp cut-off; inactive = mostly below about 22%
Large screens that a line does not name were inactive (follow-up assays come after a bar, where shown). Shown are actives, neighbours in structure and some others; about 2% of the full set was active somewhere.

O=C(NCc1cccnc1)c1cccn2c(=O)c3sccc3nc12	697 NFkB inh 38 | 697 NFkB conf inactive
COc1cc(OC)cc(-c2cc3nc(C)c(CCC(=O)NCc4ccccc4)c(C)n3n2)c1	697 NFkB inh 38 | 697 NFkB conf 45
CCOC(=O)c1ccc2c(c1)nc(SC(C)C(=O)NCC1CCCO1)n2CC (stereo unspecified)	none (no result: Calb FLC)
CN1CCCN(C(=O)c2ccc(Br)cc2)CC1	none
CC1=C(C(=O)N(C)C)CC(CC(=O)NC(c2ccccc2)c2ccccc2)C(=O)N1CCC1=CCCCC1 (stereo unspecified)	none (no result: Beta cell apopt, 697 NFkB inh, Jurkat NFkB inh, Calb FLC)
CC(=O)Nc1ccc(Nc2nc(-c3sc(NC(C)=O)nc3C)cs2)cc1	697 NFkB inh 41 | 697 NFkB conf 26
Cc1ccc([C@@H]2CC(=O)[C@@H]3CN(S(=O)(=O)c4ccc(C)cc4)[C@H](c4ccccc4)C[C@@H]3N2S(=O)(=O)c2ccc(Cl)cc2)cc1	none (no result: Beta cell apopt, 697 NFkB inh, Jurkat NFkB inh, Calb FLC)
Cc1ccc(Cn2c(C)c(C(=O)NCc3cccs3)sc2=O)cc1	none (no result: Beta cell apopt, 697 NFkB inh, Jurkat NFkB inh, Calb FLC)
COc1ccc(-c2noc(N3CCC(C(=O)Nc4ccc(F)cc4F)CC3)n2)cc1	697 NFkB inh 36 | 697 NFkB conf 35
O=C(Nc1nnc(S(=O)(=O)N2CCN(c3ccc(F)cc3)CC2)s1)c1ccco1	none
Cc1ccc(/C=C2\SC(=S)N(CCCC(=O)NC3CCCC3)C2=O)cc1	697 NFkB inh 85.3 | 697 NFkB conf 79.6
COc1ccc(NC(C)=O)cc1S(=O)(=O)NCc1ccc2c(c1)OCO2	none (no result: Beta cell apopt, 697 NFkB inh, Jurkat NFkB inh, Calb FLC)
Cc1ccc(O)c(N=Nc2ccc(S(=O)(=O)N3CCCC3)cc2)c1	none
Cn1nnnc1Sc1ncnc2scc(-c3ccc([N+](=O)[O-])cc3)c12	none (no result: Calb FLC) | 697 NFkB conf inactive
O=C(NCc1ccccc1)c1ccc(C(=O)N(C2CCCCC2)C2CCCCC2)cc1	697 NFkB inh 35 | 697 NFkB conf inactive
CCCCCCN1C[C@@H](O)[C@H](n2cc(COC(=O)c3ccccc3)nn2)C[C@@H]1c1ccccc1	none (no result: Beta cell apopt, 697 NFkB inh, Jurkat NFkB inh, Calb FLC)
Cc1ccc2ccc(C3C(=O)c4ccccc4C3=O)nc2c1	none | 697 NFkB conf inactive
COc1ccc2cc3cc(C(=O)N4CCN(C5CCCCC5)CC4)oc3nc2c1	none
Cc1ccc(C(=O)C[n+]2cc(-c3ccc(C)cc3)n3c2CCCCC3)cc1	Beta cell apopt 125, 697 NFkB inh 80, Calb FLC 88 | 697 NFkB conf 54
COc1ccc(CNC(=O)C(=O)NCCC2CCCCN2S(=O)(=O)c2ccc(C)cc2)cc1 (stereo unspecified)	none
O=C(CCCN1C(=O)/C(=C/c2ccccc2Cl)SC1=S)NNC(=O)c1ccc(Cl)cc1	697 NFkB inh 61 | 697 NFkB conf 52
O=C(O)c1ccc(Oc2ccc(S(=O)(=O)c3ccc(C(=O)O)c(C(=O)O)c3)cc2)cc1	none
CCOc1ccc(CCNC(=O)COC(=O)c2cccnc2SC)cc1OCC	none
Cn1cc(Cl)c(C(=O)Nc2nc3ccccc3s2)n1	none | 697 NFkB conf inactive
CCSc1nnc2ccc(-c3ccco3)nn12	none
CCc1ccccc1Oc1nc(NCc2ccccc2)nc2ccsc12	none (no result: Beta cell apopt, 697 NFkB inh, Jurkat NFkB inh, Calb FLC)
Cc1cc(N/N=C/c2cccc(Cl)c2)nc(NCc2ccccc2)n1	none
CCCC(=O)N1CCC1(C)C(=O)Nc1ccc(OC(F)F)cc1 (stereo unspecified)	none (no result: Beta cell apopt, 697 NFkB inh, Jurkat NFkB inh, Calb FLC)
Brc1ccccc1-n1nnc(-c2cnc3ccccc3c2)n1	none | 697 NFkB conf inactive
C/C(N)=C(/C#N)C(=O)COC(=O)C1CCN(S(=O)(=O)c2cccs2)CC1	none (no result: Calb FLC)
CCC1([N+](=O)[O-])COC(C=Cc2ccccc2)OC1 (stereo unspecified)	none (no result: Beta cell apopt, 697 NFkB inh, Jurkat NFkB inh, Calb FLC)
CCOc1ccc(OCC(=O)Nc2cccc(S(=O)(=O)NC3=NCCC3)c2)cc1	none (no result: Beta cell apopt, 697 NFkB inh, Jurkat NFkB inh, Calb FLC)
C/C(=N\Nc1ccc(C(=O)O)cc1)c1ccc(Cl)s1	none | 697 NFkB conf inactive
CC1(C(=O)NCc2ccccc2Br)CCN1C(=O)C1(c2ccc(Cl)cc2)CC1 (stereo unspecified)	none (no result: Beta cell apopt, 697 NFkB inh, Jurkat NFkB inh, Calb FLC)
COc1ccc(C)cc1-n1c(SCC(=O)NC2CC2)nc2ccccc2c1=O	none (no result: Calb FLC)
CC(=O)/C(C#N)=C1\NC(=O)C(Cc2ccccc2C)S1 (stereo unspecified)	none | 697 NFkB conf inactive

Bioassay records (PubChem BioAssay)
